Test results from PubChem BioAssay AID453 (PCMD, 2006).
About 75 (0.1%) of roughly 63,000 compounds were called active. Cut-off read from the data, not from the text of the source: active = inhibition above about 21%; inactive = the rest. The sample as a whole holds a higher share of actives than the screen did.

Target: Cathepsin B (Homo sapiens) (UniProt P07858)
Test: human cathepsin B inhibitors, primary screen, biochemical, fluorogenic substrate (AID 453);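 note: 0% = enzyme with no compound and 100% = no enzyme blank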
Details: purified cathepsin B, fluorescence, active compounds read high,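 tested at 10 µM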

inhibition, inactive:
CCCCCC(=O)Nc1ccc2oc(-c3ccncc3)nc2c1 -2.27%
CCOC(=O)N1CCC(NC(=O)CCc2cn(C)c3ccccc23)CC1 -2.17%
Cc1ccc(CC2CC(=O)N(c3ccc4c(c3)OCCO4)C2=O)cc1 (stereo unspecified) 3.98%
CCOC(=O)c1c(NC(=O)CSc2nnc(Cc3csc(N)n3)n2C)sc(C)c1C 1.53%
O=C(OCC(O)C(O)COC(=O)c1ccccc1)c1ccccc1 (stereo unspecified) 0.46%
CC(=O)N(CN1C(=O)C2CC=CCC2C1=O)c1cccc(Cl)c1 (stereo unspecified) -3.62%
O=C(NCC(F)(F)F)Nc1nnc(C(F)(F)F)s1 2.4%
Cc1cc(N=CC2=C(O)CCCC2=O)no1 -1.03%
COc1ccccc1CNC(=O)CCCNS(=O)(=O)c1cccc2nsnc12 3.57%
CCOC(=O)c1c(C)nc(-c2ccccc2)nc1NC(=O)C(C)C -1.86%
COCCCN1C(=O)C(=O)/C(=C(/O)c2ccc3c(c2)CC(C)O3)C1c1cccnc1 (stereo unspecified) 0.25%
CC1=C2C(=O)OC(c3ccoc3)C2(C)CCC1 (stereo unspecified) 0.12%
COCCn1c(-c2ccc(OC)c(OC)c2)nc2ccccc21 4.56%
O=C(NCc1ccccn1)c1cnc2sccn2c1=O -2.74%
CCn1c(CSc2nncn2-c2ccc(OC)cc2)nc2cc(S(=O)(=O)N(C)C)ccc21 5.16%
CCCC(=O)N1CCc2[nH]c3ccccc3c2C1 0.39%
O=C(CCCn1c(=O)oc2ccccc21)Nc1cccnc1 -0.71%
CCOC(=O)c1[nH]c2ccccc2c1N=C(C)N(CC)CC -1.09%
Cn1c(=O)c2c(nc(Br)n2CCSc2nc3ccccc3o2)n(C)c1=O -0.32%
Cc1ccccc1C(=O)Nc1cccc(-c2nnc(SCC(=O)O)n2C)c1 0.46%
CCOC(=O)N1CCN(C(=O)C2CCCN(c3ncnc4c3sc3cccc(F)c34)C2)CC1 (stereo unspecified) -3.56%
CCC(c1nnnn1C1CCCC1)N1CCN(C(=O)c2ccco2)CC1 (stereo unspecified) 4.25%
Cc1ccc(-c2nn(-c3ccccc3)cc2CN(Cc2ccccc2)C(=O)CCC(=O)O)o1 -3.71%
CCOC(=O)C1CCCN(C(=O)C2CCN(c3nnc(-n4cccc4)s3)CC2)C1 (stereo unspecified) 5.94%
C=CCNc1nc(C)nc(OC)n1 3.19%
CN(CCC#N)c1ncnc2scc(-c3ccccc3)c12 -3.88%
COc1ccc2c(c1)C(C)=CC(C)(C)N2C(=O)CNCc1ccc2c(c1)OCO2 0.73%
CC(CCc1ccccc1)NC(=O)c1ccc(Br)o1 (stereo unspecified) -4.56%
CCOc1ccccc1C(=O)NCc1ccco1 -3.58%
COc1cc(C2C(C(=O)c3ccc(C)o3)=C(O)C(=O)N2CCc2ccccc2)ccc1O (stereo unspecified) 4.77%
CCCn1c(C(O)c2cc(OC)ccc2OC)nc2ccccc21 (stereo unspecified) 5.72%
CCCN1CCN(C(=O)Cn2ncc3ccccc32)CC1 0.47%
COc1ccc(CCNC(=O)CSc2nnc(CNC(=O)c3cccs3)o2)cc1OC 1.4%
COC(=O)c1ccccc1NC(=O)CN(Cc1ccccc1)S(C)(=O)=O -3.25%
CC(C)c1nc(-c2ccccn2)no1 -4.78%
CC(NC(=O)CN1CCN(Cc2ccc(Cl)cc2)C1=O)c1ccc2c(c1)OCCO2 (stereo unspecified) 0.3%
Cc1cc(NC(=O)CSc2nnc(-c3ccc(Cl)s3)o2)no1 1.24%
O=C(CN1CCN(c2ncc(C(F)(F)F)cc2Cl)CC1)Nc1ccc2c(c1)OCO2 10.7%
Cc1ccc2c(c1)N(CC(=O)N1CCCc3ccccc31)C(=O)C(C)O2 (stereo unspecified) 3.31%
CC(C)Oc1ccc(C(=O)Nc2cc(=O)n(C)c(=O)n2C)cc1 -1.53%
O=C1c2cccc3cccc(c23)N1CN1CCN(c2ccccn2)CC1 2.14%
COC(=O)Nc1nc2ccc(Sc3ccccc3)cc2[nH]1 4.96%
Nc1nonc1-c1nc2ccccc2n1CCC(=O)O 7.32%
O=C(Nc1nc2ccc(S(=O)(=O)N3CCCC3)cc2s1)C1CCCO1 (stereo unspecified) -0.69%
O=C(C1=C(O)C(=O)N(Cc2ccccc2)C1c1cccnc1)c1ccco1 (stereo unspecified) -2.37%
CCOC(=O)N1CCN(S(=O)(=O)c2cc(Br)cc3c2N(C(=O)C2CC2)CC3)CC1 2.46%
Cc1ccc(-n2c(N)c(C(=O)N3CCOCC3)sc2=S)c(C)c1 -2.06%
CSc1ncccc1C(=O)OCC(=O)N1CCOCC1 4.46%
Cn1c2c(c(=O)n(C)c1=O)CN(Cc1ccco1)CN2 2.04%
Cn1c(=O)oc2cc(S(=O)(=O)N3CCC(C(=O)Nc4ccc(OC(F)(F)F)cc4)CC3)ccc21 1.08%
CCCC(=O)N1c2ccc(-c3csc(N)n3)cc2CC1C (stereo unspecified) 1.69%
CCCc1nc2c3cnn(-c4cccc(Cl)c4)c3ncn2n1 -2.64%
Cc1cc(NC(=O)CCC(=O)N(c2ccccc2)C(C(=O)NC2CCCC2)c2ccncc2)no1 (stereo unspecified) 0.19%
CCCCN=C(N)/C(C(=O)OCC)=C(\O)c1ccc(OC)cc1 -2.85%
CC(Sc1nncn1C)C(=O)Nc1ccccc1-c1ccccc1 (stereo unspecified) -1.58%
Cn1c(CNc2nc(-c3ccccc3)cs2)nnc1SCC(=O)c1ccccc1 -1.17%
COc1ccc(NC2CC(=O)N(C)C2=O)cc1 (stereo unspecified) -3.47%
CCOC(=O)c1c(NC(=O)CSc2nnc(CN3CCOCC3)n2C)sc2c1CCCC2 -0.13%
O=CN1CCN(C2CC(=O)N(c3ccc4c(c3)OCO4)C2=O)CC1 (stereo unspecified) -5.45%
COCCN(C(=O)CCC(=O)Nc1ccccn1)C(C(=O)NCCC(C)C)c1ccc(OC)cc1 (stereo unspecified) -1.72%
Cc1ccc(Nc2nc(CSc3nnnn3-c3ccccc3)cc(=O)[nH]2)cc1 1.57%
